For nine compounds, z-score and composite z-score results are on record in PubChem BioAssay.

SMILES strings stand for the structures. Calls of active or inactive are those of the source. Unless noted, how the calls were made is not given here.

A short description of assay [1]: compound effects on lung adenocarcinoma cell viability – A549, calcein-AM fluorescence, 48 h, basal, profiling panel (AID 1162). Further: test concentration not given here. The following applies: higher = more signal.
The nature of assay [2]: compound effects on differentiated 3T3-L1 adipocyte viability – cell-based, 3T3-L1 adipocytes, calcein-AM fluorescence, 48 h, basal, profiling panel (AID 1163). Further: test concentration not given here. The conditions noted are these: 3T3-L1 adipocytes viability, higher = more signal.
Assay [3] can be described thus: compound effects on hepatocellular carcinoma cell viability – HepG2, calcein-AM fluorescence, 48 h, basal, profiling panel (AID 1164). Further: test concentration not given here. The conditions noted are these: higher = more signal.
Assay [4] in a line: compound effects on multiple myeloma cell viability – MM1S, calcein-AM fluorescence, 48 h, basal, profiling panel (AID 1165). Further: test concentration not given here. The conditions noted are these: higher = more signal.
Assay [5] can be described thus: calcein-AM signal in unstimulated myeloma cells – cell-based, calcein-AM fluorescence, 48 h, PK04 Diversity Set, profiling panel (AID 1166).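 Further: cells grown under basal conditions without added stimulus; test concentration not given here.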 The following applies: RPMI8226 myeloma viability, higher = more signal.
Assay [6] in a line: JC-1 mitochondrial signal, unstimulated HepG2 cells – cell-based, JC-1 fluorescence, 24 h, 100 nL compound, profiling panel (AID 1167). Further: test concentration not given here. The following applies: HepG2 mitochondrial potential, higher = more signal.
Assay [7] can be described thus: JC-1 mitochondrial signal, unstimulated adipocytes – cell-based, JC-1 fluorescence, 3T3-L1 adipocytes, 24 h, 100 nL compound, profiling panel (AID 1168). Further: test concentration not given here. The following applies: JC-1 mitochondrial fluorescence, higher = more signal, called active from +8 up or from −8 down.
Assay [8] can be described thus: JC-1 mitochondrial signal, unstimulated myeloma cells – cell-based, JC-1 fluorescence, RPMI8226, 24 h, 100 nL compound, profiling panel (AID 1169). Further: test concentration not given here. The following applies: JC-1 mitochondrial potential fluorescence, higher = more signal.
Assay [9] can be described thus: JC-1 mitochondrial signal, unstimulated MM1S myeloma – cell-based, JC-1 fluorescence, 24 h, 100 nL compound, profiling panel (AID 1170). Further: test concentration not given here. The following applies: MM1S mitochondrial potential, higher = more signal.
The nature of assay [10]: resazurin metabolic signal in A549 cells – cell-based, resazurin fluorescence, 24 h, PK04 Diversity Set, profiling panel (AID 1171). Further: test concentration not given here. The conditions noted are these: A549 viability, higher = more signal, called active from +8 up or from −8 down.
The nature of assay [11]: resazurin metabolic signal in HepG2 cells – cell-based, resazurin fluorescence, 24 h, PK04 Diversity Set, profiling panel (AID 1172). Further: test concentration not given here. The following applies: HepG2 viability, higher = more signal. A general note: Alamar Blue is a resazurin reagent that responds to reducing activity.
Assay [12] in a line: budding yeast growth changes without added modifier – OD600, strain BY4716, 24 h, basal condition, primary screen (AID 1173). The following applies: S. cerevisiae BY4716 growth, OD600, 24 h; higher = more signal, called active from +8 up or from −8 down.
Assay [13] in a line: viability profiling in MM1S myeloma cells – cell-based, resazurin fluorescence, basal, 24 h, PK04 Diversity Set, profiling panel (AID 1174). Further: test concentration not given here. The conditions noted are these: higher = more signal, called active from +8 up or from −8 down.
Assay [14] has as its target Dihydroorotate dehydrogenase (quinone), mitochondrial (Plasmodium falciparum (isolate 3D7)) (UniProt Q08210). In words: inhibition of P. falciparum DHODH – biochemical, C-terminal His tag, absorbance 600 nm, primary screen (AID 1175).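 Further: recombinant parasite enzyme with a five histidine tag at its C terminus; test concentration not given here.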 The conditions noted are these: PfDHODH enzyme, DCIP absorbance 600 nm; higher = more signal, called active from +8 up or from −8 down.
A short description of assay [15]: inhibition of PAO1 biofilm formation – strain PAO1, LB-PBS medium, absorbance 600 nm, primary screen (AID 1176). Further: test concentration not given here. The conditions noted are these: P. aeruginosa PAO1 growth/biofilm, A600, 12 h; higher = more signal.
The nature of assay [16]: growth modulation of vineyard yeast isolate – strain RM11-1a, OD600, basal, 24 h, primary screen (AID 1177).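 Further: cultures grown under basal conditions with no added stressor; test concentration not given here.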 The following applies: S. cerevisiae RM11-1a growth, OD600, 24 h; higher = more signal, called active from +8 up or from −8 down.
The nature of assay [17]: growth of efflux-deficient E. coli DRC39 – strain DRC39, OD650, 24 h, E. coli filamentation inducers, primary screen (AID 1178).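 Further: growth measured as culture turbidity by optical density at 650 nm; test concentration not given here.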 The conditions noted are these: E. coli DRC39 acrAB, higher = more signal, called active from +8 up or from −8 down.
The nature of assay [18]: growth of efflux-deficient E. coli DRC39 – strain DRC39, OD650, 48 h, E. coli filamentation inducers, primary screen (AID 1179).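 Further: screen aims at cell division blockers that make cells filament.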 The following applies: E. coli DRC39 delta-acrAB growth, higher = more signal, called active from +8 up or from −8 down.
Assay [19] can be described thus: viability profiling in RPMI8226 myeloma cells – cell-based, resazurin fluorescence, basal, 24 h, PK04 Diversity Set, profiling panel (AID 1180).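 Further: RPMI8826 multiple myeloma cell line at 5000 cells per well; test concentration not given here.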 The following applies: higher = more signal.
Assay [20] addresses E3 ubiquitin-protein ligase XIAP (Homo sapiens) (UniProt P98170). As to the kind of experiment: small molecules binding XIAP protein – biophysical, small-molecule microarray, fluorescence 635 nm, primary screen (AID 1181).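 Further: score merges 667 nm emission and signal to noise over triplicate slides.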 The conditions noted are these: higher = more signal.

Chain of Dihydroorotate dehydrogenase (quinone), mitochondrial (Plasmodium falciparum (isolate 3D7)) (Q08210 whole entry, looked up): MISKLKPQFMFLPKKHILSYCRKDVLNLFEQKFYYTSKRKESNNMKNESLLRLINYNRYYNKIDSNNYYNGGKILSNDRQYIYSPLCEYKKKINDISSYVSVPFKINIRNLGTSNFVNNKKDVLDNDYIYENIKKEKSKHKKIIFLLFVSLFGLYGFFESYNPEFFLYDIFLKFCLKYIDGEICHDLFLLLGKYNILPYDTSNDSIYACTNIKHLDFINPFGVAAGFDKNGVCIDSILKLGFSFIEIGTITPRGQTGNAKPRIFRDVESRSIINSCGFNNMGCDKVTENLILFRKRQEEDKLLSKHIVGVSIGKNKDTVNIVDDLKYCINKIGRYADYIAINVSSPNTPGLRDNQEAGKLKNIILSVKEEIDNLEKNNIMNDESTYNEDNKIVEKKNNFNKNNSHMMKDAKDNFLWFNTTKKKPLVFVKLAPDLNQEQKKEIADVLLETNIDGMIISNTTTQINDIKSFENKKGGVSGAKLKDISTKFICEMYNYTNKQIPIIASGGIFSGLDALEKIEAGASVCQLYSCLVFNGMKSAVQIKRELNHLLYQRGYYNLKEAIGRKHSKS
Chain of E3 ubiquitin-protein ligase XIAP (Homo sapiens) (P98170 whole entry, looked up): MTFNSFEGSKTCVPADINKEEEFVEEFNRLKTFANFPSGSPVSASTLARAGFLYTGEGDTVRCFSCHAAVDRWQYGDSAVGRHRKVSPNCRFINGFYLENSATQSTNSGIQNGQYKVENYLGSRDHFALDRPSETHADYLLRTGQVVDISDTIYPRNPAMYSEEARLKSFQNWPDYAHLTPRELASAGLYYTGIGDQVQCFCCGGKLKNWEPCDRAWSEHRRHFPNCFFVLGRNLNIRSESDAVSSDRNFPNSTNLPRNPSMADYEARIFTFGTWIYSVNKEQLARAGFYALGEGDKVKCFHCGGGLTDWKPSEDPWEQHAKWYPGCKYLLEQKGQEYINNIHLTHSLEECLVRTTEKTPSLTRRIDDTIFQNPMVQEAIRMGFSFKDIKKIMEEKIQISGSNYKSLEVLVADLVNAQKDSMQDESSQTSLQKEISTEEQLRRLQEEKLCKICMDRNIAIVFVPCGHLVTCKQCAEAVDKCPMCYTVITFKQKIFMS

With `C=CC[C@@]12N=C(c3ccc(OCCCO)cc3)O[C@@H]1c1ccccc1N(Cc1ccccc1)C2=O`, the z-score is -0.395 in assay [1]; 0.555 in assay [2]; -1.48 in [3]; -3.4 in assay [4]; -4.23 in assay [5]; 0.394 in assay [6]. Moreover, the z-score in [7] is 2.91 (inactive); in assay [8], -1.25; in assay [9] it was -0.934; in assay [10], -1.1 (inactive); in assay [11], 0.157; in assay [12], -0.848 (inactive). In addition, the z-score in assay [13] was -2.58 (inactive); in [15] it was 0.469 (inactive); in assay [16] it was 0.632 (inactive); in [17], 1.48 (inactive); in assay [18], 0.666 (inactive); in assay [19], -2.37. Besides, the composite z-score is -0.162 (inactive) in assay [14] and 0.322 in assay [20].

`CC(C)C(=C=CC[C@@H](O)c1ccccc1OCCO)C[C@@H](O)c1cc(Cl)cc(Cl)c1O`: the z-score is -0.551 in [1]; 0.493 in [2]; -1.07 in assay [3]; -3.43 in [4]; -3.96 in assay [5]; -2.61 in assay [6]. Further, the z-score is -0.00407 (inactive) in [7]; -0.847 in assay [8]; -1.31 in assay [9]; 0.0062 (inactive) in assay [10]; -0.563 in assay [11]; -4.12 (inactive) in assay [12]. Further, the z-score in assay [13] is -1.35 (inactive); in [15], 0.354 (inactive); in assay [16] it was 0.184 (inactive); in assay [17], -0.501 (inactive); in [18], -0.796 (inactive); in assay [19], -0.932. Also, the composite z-score is -2.32 (inactive) in assay [14] and -0.232 in assay [20].

In the case of `CC(C)C[C@H]1NC(=O)[C@H](Cc2ccccc2)NC(=O)[C@@]23C(=O)N[C@@H](Cc4ccccc4)C2[C@H](C)[C@@]2(C)O[C@H]2C3/C=C/C/C=C\CNC1=O` (stereo not given in full), the z-score is -0.0322 in assay [1]; 0.13 in assay [2]; -1.04 in [3]; -0.356 in assay [4]; -0.718 in assay [5]; -1.07 in assay [6]. In addition, the z-score is 0.0338 (inactive) in assay [7]; 0.478 in assay [8]; 0.704 in assay [9]; 0.395 (inactive) in assay [10]; -0.59 in assay [11]; -0.396 (inactive) in [12]. Moreover, the z-score in assay [13] was -0.263 (inactive); in assay [15], 0.519 (inactive); in assay [16], -0.711 (inactive); in assay [17] it was -0.437 (inactive); in assay [18], -0.231 (inactive); in assay [19], -0.0041. Further, the composite z-score in assay [14] is -0.228 (inactive); in assay [20] it was -0.17.

As for `CCCCC(=C=CC[C@@H](O)c1cccc(OCCO)c1)CCO`, the z-score in [1] is 1.58; in [2] it was -0.634; in assay [3] it was 0.98; in assay [4], 0.859; in [5], 0.0922; in assay [6] it was 0.416. For the same compound, the z-score in [7] was 1.27 (inactive); in assay [8] it was 0.044; in assay [9], -1.09; in [10], 1.06 (inactive); in assay [11], 0.695; in assay [12], -1.26 (inactive). Further, the z-score in [13] is -0.0452 (inactive); in assay [15], 0.424 (inactive); in assay [16], 0.549 (inactive); in assay [17] it was 1.14 (inactive); in assay [18], 0.839 (inactive); in [19], 1.37. The composite z-score was -0.376 (inactive) in [14] and -0.0853 in assay [20].

With `CC(=O)c1ccc(C(O)C2C=CC3C(=O)NC(=O)C3N2Nc2ccc(Cl)cc2Cl)cc1` (stereo not given), the z-score in [1] was -0.807; in [2] it was -0.458; in assay [3], -1.28; in [4], -0.124; in assay [5] it was -0.344; in assay [6], -0.976. Besides, the z-score in [7] is -1.4 (inactive); in assay [8], 0.574; in [9], 0.863; in assay [10], -0.743 (inactive); in [11], -1.16; in [12], -2.33 (inactive). Moreover, the z-score in assay [13] was -1.35 (inactive); in assay [15] it was 0.835 (inactive); in assay [16] it was 1.39 (inactive); in assay [17], 0.385 (inactive); in assay [18], -1.48 (inactive); in assay [19] it was -1.8. The composite z-score is 1.16 (inactive) in [14] and -0.0421 in assay [20].

On to `CC1(C)OC[C@@]23C=C(Br)[C@@H](C[C@H]12)[C@@]1(CO1)C3=O`, for which the z-score in assay [1] is 0.0066; in assay [2], -0.588; in [3] it was -0.0344; in assay [4], -0.229; in assay [5], -0.215; in assay [6] it was -0.973. The z-score in assay [7] was 0.228 (inactive); in assay [8], 0.855; in [9], -0.151; in [10] it was -0.843 (inactive); in assay [11], -0.0972; in assay [12], -1.2 (inactive). The z-score was 0.0059 (inactive) in assay [13]; -0.0582 (inactive) in assay [15]; 0.617 (inactive) in assay [16]; -0.509 (inactive) in [17]; -0.457 (inactive) in [18]; 0.325 in assay [19]. In addition, the composite z-score in assay [14] was 0.253 (inactive); in assay [20], -0.02.

For the compound `CCCC=C(CCC)[C@@H](NC(=O)c1ccccc1)c1ccc(C(=O)OC)cc1`, the z-score is -0.185 in [1]; 0.921 in assay [2]; -0.535 in assay [3]; -0.355 in [4]; -1.08 in assay [5]; -1.59 in assay [6]. The z-score in [7] was 0.131 (inactive); in assay [8], -0.515; in assay [9], -1.12; in assay [10], 0.18 (inactive); in [11], 0.295; in assay [12], -0.366 (inactive). Also, the z-score in assay [13] is 0.286 (inactive); in [15] it was 2.23 (inactive); in assay [16] it was -0.363 (inactive); in assay [17] it was -0.634 (inactive); in [18], -0.078 (inactive); in [19], -0.0265. Moreover, the composite z-score in assay [14] was -5.83 (inactive); in assay [20], 0.209.

`CCCC[C@H]1OB(O)C[C@H]2C1=C(COC)C[C@H]1C(=O)C=CC(=O)[C@H]12`: the z-score in assay [1] is 0.2; in assay [2], -0.0373; in assay [3], -0.0926; in [4], -3.25; in [5], -2.35; in assay [6] it was -2.01. In addition, the z-score in assay [7] was -1.46 (inactive); in assay [8], -0.59; in [9], -0.898; in [10], -0.347 (inactive); in assay [11], -0.796; in [12], -3.96 (inactive). Also, the z-score was -0.203 (inactive) in assay [13]; 1.52 (inactive) in assay [15]; 0.0887 (inactive) in assay [16]; 1.13 (inactive) in assay [17]; 0.756 (inactive) in assay [18]; -0.0072 in assay [19]. For the same compound, the composite z-score in assay [14] is -2.14 (inactive); in [20] it was -0.0238.

For `CCOC(=O)C[C@H]1[C@H](OC(=O)Cc2ccc3c(c2)OCO3)[C@@H](NC(=O)c2ccccc2)c2cc(OCCCO)ccc2N1C(=O)Cc1ccc(OC)cc1`, the z-score in [1] was 3.09; in assay [2], 1.19; in assay [3] it was 1.01; in assay [4], 0.856; in [5], 0.434; in assay [6] it was 1.53. The z-score in assay [7] is -0.947 (inactive); in assay [8], 0.133; in [9], -0.851; in assay [10], 0.0119 (inactive); in assay [11], -0.0111; in assay [12], -0.644 (inactive). Moreover, the z-score in [13] is -0.234 (inactive); in assay [15], 0.407 (inactive); in assay [16], -1.86 (inactive); in assay [17], 1.68 (inactive); in [18] it was 2.05 (inactive); in assay [19], 0.636. In addition, the values for the composite z-score in assay [14] and in assay [20] were -1.37 (inactive) and -0.162, respectively.
